This excerpt belongs to a sample that is enriched for hits.
Pf Dd2 growth: inhibitors of Plasmodium falciparum Dd2 growth. P. falciparum Dd2 growth, SYBR Green, 72 h. Potency, µM (top dose mostly 28.9 µM), for the others: top-dose activity, negative = inhibition, actives largely listed as inhibitors. hit rate 4.3% among 120,000. AID 1347417; active = well fitted inhibition curve with a large enough effect;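 also: plate controls were DMSO vehicle for no effect and reference drug for full effect; nearly all actives have a fitted effect of over 65% in size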
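Infected erythrocytes (Dd2, 0.3% parasitemia, 2.5% hematocrit final) are added to compound in RPMI-1640/Albumax II medium, grown 72 h at 37C in low oxygen, then lysed with saponin/Triton-X containing SYBR Green and read by fluorescence.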
* marks the source's active call; other numbers are inactive results; i = inactive; [ ] = remark or other dose. Potency is read from the fitted curve at half-maximal effect.

SMILES	Pf Dd2 growth
CC1=C[C@@H](CN2CCC(O)CC2)[C@H](C(C)C)C[C@H]1Cc1nnc(C)o1	-27%[44.1 µM]
O=C(NC1CCCCC1)c1ccc(Cn2c(SCc3ccc(F)cc3)nc3cccnc32)cc1	-2%
N#Cc1ccc(C(=O)N2CCC3(CC2)NC(=O)N(Cc2ccc(Cl)cc2)C3=O)cc1	-17%
Clc1ccc(-c2cnc([C@@H]3COCCN3Cc3cnc4ccccc4c3)[nH]2)s1	i
COc1cccc(-n2c(SCC(=O)c3ccc(Cl)cc3)nc3c([nH]c4ccccc43)c2=O)c1	i
COc1ccc(-c2onc(C)c2C(=O)NCCc2cccc(OC)c2)cc1	6%
c1ccc(C2(c3nc(C4CCOC4)no3)CCCCC2)cc1 (stereo not drawn)	-20%
C#C[C@H]1CN2CC[C@H]1C[C@@H]2CNS(=O)(=O)c1ccc(NC(C)=O)cc1	-6%[44.1 µM]
COc1cc2c(cc1OC1CCCC1)NC(=O)C21CCN(c2nc(C)cc(C)n2)CC1	11µM*
CC(=O)Nc1ccc(CN2CCC3(CC2)NC(=O)c2ccccc2O3)cc1	i
COc1ccc(C2C=C(c3ccccc3)Nc3nc(NC(=O)/C=C/c4ccccc4Cl)nn32)cc1 (stereo not drawn)	7.1µM*
COc1cccc(-n2c(SCC(=O)N3CCCCC3)nc3c([nH]c4ccccc43)c2=O)c1	-3%
COc1ccc(-c2cc(C(=O)NCc3c(C)cc(C)[nH]c3=O)c3c(c2)N(C(C)C)CCO3)cc1OC	i
C=C[C@H]1CN2CC[C@H]1C[C@@H]2CNS(=O)(=O)Cc1ccccc1	7.1µM*
O=C(c1ccn[nH]1)N1CC(F)(F)C[C@H]1c1nc(C2CC2)no1	19%
CC(=O)c1cccc(NC(=O)Cn2c(=O)n(-c3ccc(F)cc3)c(=O)c3c2cc(C)n3C)c1	-24%
CCCC1=Nc2cc(C(=O)NC(C)c3ccccc3)ccc2Sc2ccc(C)cc21 (stereo not drawn)	-14%
CC(C)(C)C(=O)N1CCC2(CCCN(Cc3cccc(F)c3F)C2=O)C1 (stereo not drawn)	3%
O=C(NC1CC1)[C@@H]1C[C@H](Oc2ccccc2)CN1C(=O)c1ccccn1	7%
COCC(=O)NC1CCN(c2nc3ncccc3o2)CC1	9%[44.1 µM]
COc1ccccc1-c1nc2nccc(-c3ccc4c(c3)OCCCO4)n2n1	-17%
COc1ccc(-c2cc3ccc(O)c(CN4CCCC(C)C4)c3oc2=O)cc1OC (stereo not drawn)	4.5µM*
CCCN(CC1CCOC1)C(=O)Nc1cccc(SC)c1 (stereo not drawn)	38%[5.79 µM]
COCCNc1oc(-c2ccccc2)nc1S(=O)(=O)c1ccc(Br)cc1	-13%
COc1cccc(CC(=O)N2CCC(N3C(=O)C4(CCCCC4)C3c3ccncc3)CC2)c1 (stereo not drawn)	i
SMILES	Pf Dd2 growth
CCOC(=O)c1cc(-c2ccccc2)n(-c2cccc(C(=O)N(CC)c3ccccc3)c2)c1C	i
Cn1ccc2c(C(=O)NCc3cccnc3)nc(-c3cccnc3)cc21	26%[44.1 µM]
O=c1c2c(CO)c(-c3ccc(F)cc3)nn2ccn1Cc1ccc(Br)cc1	8.9µM*
CCN1CCCCC12Cc1ccccc1CN(C(=O)C1CCN(C)CC1)C2 (stereo not drawn)	-17%
CC(=O)N1Cc2ccccc2CC2(CCCCN2CC2CCOCC2)C1 (stereo not drawn)	-17%
O=C(Nc1ccccc1)N1CC(c2nc(CCOCC3CC3)no2)C1	-16%
COc1ccc(OC)c(C2Nc3c(C)cc(C)cc3-c3cc(C)nn32)c1 (stereo not drawn)	0.25µM*
COc1ccc2c(c1)c1c(c(=O)n(-c3ccc(F)c(Cl)c3)c(=O)n1Cc1ccccc1F)n2C	16%
CCOc1ccc(C(=O)Nc2ccc3ncnc(N4CCCCC4)c3c2)cc1	i
COc1ccc(OC)c(S(=O)(=O)NC[C@H]2C[C@@H]3CCN2C[C@@H]3c2cc(-c3ccco3)nc(C)n2)c1	i
CCN1CCCCC12Cc1ccccc1CN(C(=O)Cc1ccc(OC)cc1)C2 (stereo not drawn)	11µM*
O=C1NCCCCCN(C(=O)CC2CCCCC2)[C@@H]2C[C@@H](C(=O)N3CCc4ccccc4C3)C[C@H]12	7.1µM*
CC[C@H]1CN(C(=O)Nc2cccc(C(F)(F)F)c2)CC[C@H]1CC(=O)NCc1ccc(OC)cc1	i
COCCc1noc(C2CN(C(=O)C(C)C)C2)n1	11%
COc1cc(C(=O)N2CCC(O)(c3ccc(C)cn3)CC2)cc(OC)c1OC	-18%
CN(C)C[C@@H]1CN(c2ccccn2)C[C@H]1NC(=O)c1ccoc1	-7%
COc1cc2c(cc1OCc1ccccc1)N(C(=O)C(C)C)CC21CCN(C)CC1	i
c1cc(-c2nc(C3CCOCC3)nn2CC2COCCO2)[nH]n1 (stereo not drawn)	4%
Cc1onc(C(=O)NC2CCc3nn(C)c(=O)n3CC2)c1COc1ccccc1 (stereo not drawn)	-1%
COc1ccc(C2=CC(c3ccc(N(C)C)cc3)n3nnnc3N2)cc1 (stereo not drawn)	83%
CC1(C)C(=O)N(Cc2ccccc2)[C@H]2CN(Cc3ccc(C(=O)O)cc3)C[C@H]2[S+]1(=O)[O-]	23%
CCCCNc1ncc(C(=O)O)c(CC)n1	-6%
CC(=O)Nc1ccc(CN2CCC3(CN[S+](=O)([O-])c4ccccc4N3)C2)cc1 (stereo not drawn)	-10%
Cc1ccc(-c2nc(C3CC(=O)N(C4CCCCC4)C3)no2)cc1 (stereo not drawn)	55%
O=S(=O)(c1ccccc1)c1nc(-c2ccc(F)cc2)oc1NCc1ccccc1	-10%
SMILES	Pf Dd2 growth
OCC1(Cc2ccccc2Cl)CCN(Cc2cc3ccccc3o2)CC1	8.9µM*
COc1cccc(-n2c(SCC(=O)Nc3cccc(C)c3)nc3c([nH]c4ccccc43)c2=O)c1	10µM*
COc1ccc(Br)c2c1-c1nc(NC(=O)c3ccccc3F)sc1C2	47%
N#Cc1ccccc1CN1CCCC(c2nc(-c3cccnc3)no2)CCNC(=O)CC1 (stereo not drawn)	-5%
CC1=C[C@@H](CN2CCC(CO)CC2)[C@H](C(C)C)C[C@H]1Cc1nnc(-c2ccc([N+](=O)[O-])cc2)o1	3.5µM*
CS(=O)(=O)c1ncc(Cl)c(C(=O)N(Cc2ccc(Cl)cc2)Cc2ccco2)n1	i[5.79 µM]
CCOc1ccc(C(=O)Nc2c(C)nc(Nc3ccccc3)nc2Nc2ccccc2)cc1OCC	13µM*
O=C(CC1CCCC1)N1[C@H]2CC[C@@H]1c1cnc(-c3ccccc3)nc1C2	13µM*
CNC(=O)N1CCC(C2CCN(C(=O)NCc3ccc(F)cc3)C2)CC1 (stereo not drawn)	-15%
O=C(NCC1CN(C(=O)CCc2ccccc2)CC12CN(c1ccccc1)C2)c1ccccc1 (stereo not drawn)	i
COc1ccc(C2(C(=O)N3CCCC3c3nc(C4CCOCC4)no3)CC2)cc1 (stereo not drawn)	29%
Cn1cnc(S(=O)(=O)N[C@H]2CCN(C(=O)c3ccco3)[C@H](C(=O)N[C@H](Cc3ccccc3)C(N)=O)C2)c1	-4%
CC(=O)Nc1ccc(CN2CCC3(CC2)C(=O)Nc2ccccc23)cc1	-14%
Oc1c(C(Nc2ccccn2)c2ccccc2F)ccc2cccnc12 (stereo not drawn)	1.1µM*
CN(C)[C@@H]1CN(Cc2cccc(C#N)c2)C[C@H]1CO	-22%
Cc1ccc(C(=O)N2CCC3(CC2)Nc2ccccc2NC3=O)cc1O	-7%
CN(C)c1ccc(C(=O)N2Cc3[nH]cnc3CC2C(=O)O)cn1 (stereo not drawn)	-20%
Cc1ccccc1CCC1CCCN(C(=O)C2(C)CC2)C1 (stereo not drawn)	-22%
COCCC1(CO)CCCN(CC(=O)NCc2ccccn2)C1 (stereo not drawn)	-13%
COc1cc(C)c2c(c1C)C[C@H](C(C)C(=O)N1CCN(CCO)CC1)CC2 (stereo partly drawn)	i
COc1ccc2[nH]cc(CCNC(=O)Nc3ccc(F)cc3)c2c1	19%
COc1ccc(-c2nnc([C@H]3CCN(C(=O)c4ccc(OC)c(OC)c4)C3)o2)cc1	i

Compound activity: PubChem BioAssay, National Center for Advancing Translational Sciences (NCATS)
